Screens as filed in PubChem.
gsp ag = agonists of gsp mutant (McCune-Albright syndrome) | hit rate 0.13% among 340,000 | Potency, µM (titrated, usually from 76.9 µM), for inactives: top-dose activation (cAMP increase), actives largely listed as activators | gsp mutant cells, cAMP HTRF, 30 min; active = well fitted activation curve with a large enough effect; inconclusive = small, poorly fitted or top-dose-only effect, or another doubt; inactive = no such curve, though single readings can be large or run the other way; cell line not stated here;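 note: phosphodiesterase inhibitor Ro 20-1724 added with compounds to block cAMP breakdown; potency is the fitted concentration of half-maximal effect; nearly all actives have a fitted effect of over 60% in size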
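Cells stably selected in G418 were plated at 2000/well, grown 16-24 hr, then given compounds in DMSO with the PDE inhibitor […] (300 uM solution added) for 30 min at 37C; cAMP was read by HTRF.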
pAkt inh = blocks phosphorylation of Akt | Neuro2A IGF-stimulated pAkt S473 HTRF, 20 min; hits give low values | activity change, % for hits at 50 µM | hit rate 0.32% among 360,000; in the data active = activity change below about -80%; inconclusive = mostly about -51% to -80%; note: % is set by controls: 0 for no effect and ±100 for the full control effect
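Neuro2A cells in DMEM with 0.5% FBS, overnight at 37 deg C, given compound at single 50 µM final, then IGF (6 nM final) for 20 min at 37 deg C. Lysed; phospho-Akt Ser473 by HTRF after 24 h, 665/615 ratio.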
RXFP1 antag = RXFP1 (human) relaxin receptor antagonism. HEK293-RXFP1, relaxin-stimulated cAMP HTRF, 30 min; hits give low values. hit rate 0.59% among 350,000. activity change, negative = inhibition, % at 57.5 µM. AID 1259400. Q9HBX9;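 active = activity change of -60% or lower, but not beyond a set lower limit; inconclusive = change between -60% and -40%, or beyond the set limit; inactive = change above -40%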; note: % is set by controls: 0 for no effect and ±100 for the full control effect
Target sequence (Q9HBX9 whole entry, looked up): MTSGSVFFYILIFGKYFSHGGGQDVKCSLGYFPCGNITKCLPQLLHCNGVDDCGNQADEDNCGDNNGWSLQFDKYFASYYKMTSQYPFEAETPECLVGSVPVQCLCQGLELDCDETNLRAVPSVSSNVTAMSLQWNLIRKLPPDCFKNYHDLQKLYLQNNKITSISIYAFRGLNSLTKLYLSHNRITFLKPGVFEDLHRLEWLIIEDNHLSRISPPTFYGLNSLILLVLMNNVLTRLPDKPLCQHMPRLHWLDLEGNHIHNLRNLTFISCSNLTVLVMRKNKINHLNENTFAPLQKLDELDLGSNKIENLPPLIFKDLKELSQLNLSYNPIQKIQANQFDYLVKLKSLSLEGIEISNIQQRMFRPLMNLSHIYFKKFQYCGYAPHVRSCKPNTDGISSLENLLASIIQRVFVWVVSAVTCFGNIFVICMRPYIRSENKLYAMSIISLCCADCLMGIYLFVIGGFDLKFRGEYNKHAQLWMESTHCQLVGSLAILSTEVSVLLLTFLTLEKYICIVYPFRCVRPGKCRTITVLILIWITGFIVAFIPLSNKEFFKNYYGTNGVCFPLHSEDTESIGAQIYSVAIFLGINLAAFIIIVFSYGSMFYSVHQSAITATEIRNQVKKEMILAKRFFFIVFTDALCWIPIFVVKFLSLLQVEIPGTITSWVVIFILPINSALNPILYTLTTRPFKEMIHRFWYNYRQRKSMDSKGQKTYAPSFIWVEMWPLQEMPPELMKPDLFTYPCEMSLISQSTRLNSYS
RXFP1 ag = agonists of human relaxin receptor RXFP1; Q9HBX9; HEK293T-RXFP1 cAMP TR-FRET, 30 min; response scale: percent of porcine relaxin response, buffer zero; Potency, µM (titrated, usually from 57.5 µM), for the others: top-dose activation, hits mostly activators; hit rate 0.3% among 370,000; AID 2676; active = well fitted activation curve with a large enough effect; inconclusive = small, poorly fitted or top-dose-only effect; note: potency is the fitted concentration of half-maximal effect; % is set by controls: 0 for no effect and ±100 for the full control effect; nearly all actives have a fitted effect of over 60% in size
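cAMP rise read by TR-FRET after 30 min, 37C compound exposure (up to 58 uM) in RXFP1-transfected HEK293 cells with Ro 20174 present. EC50 from Hill-equation fits, with 29 nM porcine relaxin as 100% and buffer as basal.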
gsp antag = antagonists of gsp mutant (McCune-Albright syndrome) | gsp-mutant cells, cAMP HTRF, 30 min | Potency, µM (doses to about 76.9 µM), without a hit: at the top dose activity change, negative = inhibition, usual class: inhibitors | hit rate 0.4% among 340,000; calls by dose curve; cell line not stated here;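 note: intracellular cAMP measured with PDE inhibitor Ro 20-1724 present during compound exposure; potency is the fitted concentration of half-maximal effect; % is set by controls: 0 for no effect and ±100 for the full control effect; nearly all actives have a fitted effect of over 65% in size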
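HTRF cAMP measurement after 30 min RT detection following 30 min, 37C compound treatment alongside […] (added as 300 uM solution) in G418-selected cells seeded at 2000/well and grown 16–24 h.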
The depositor's hits bear a star; i = inactive; ? = inconclusive; . = no result given; [ ] = remark or other dose. Most compounds without a hit are left out; they make up all but 1.3% or so of the library.

SMILES	gsp ag	pAkt inh	RXFP1 antag	RXFP1 ag	gsp antag
COc1ccc(C2=NCC(CSc3nnc(-c4ccc5c(c4)OCO5)o3)S2)cc1 (stereo not given)	?	i	15	2%	28µM*
COc1ccc(Nc2nc(-c3sc(C)nc3C)cs2)cc1	4%	i	-61*	0%	11%
C=CCNc1ncnc2c1ncn2C1OC(CO)C(O)C1O (stereo not given)	25%	i	0	25µM*	4%
CC1C(=O)N(Cc2ccccc2F)c2ccccc2N1C(=O)c1c(F)cccc1F (stereo not given)	-19%	i	-11	-1%	?
CCCCN(CCCC)C(=S)N/N=C/c1c(C)[nH]n(-c2ccccc2)c1=O	-11%	i	26	-3%	-8%
CCC1CCCCN1CCCNC(=O)c1[nH]c2ccccc2c1Sc1ccc(Cl)cc1 (stereo not given)	.	.	-33	16%	.
CCN(CC(=O)Nc1c(F)cccc1F)C(=O)CCCN1C(=O)c2cccc3cccc(c23)C1=O	13µM*	i	2	.	.
COc1ccc(OC)c(NC(=O)CN(C)S(=O)(=O)c2ccc(C(=O)N3CCOCC3)s2)c1	.	.	.	5%	.
O=C(Nc1ccc(S(=O)(=O)Nc2nccs2)cc1)c1cccc(N2C(=O)c3ccccc3C2=O)c1	8%	i	-5	0%	-12%
O=C(NC1CCCCC1)NC1CCN(CC(=O)N2CCOCC2)CC1	-1%	-107%*	10	1%	7%
Cc1cc(Cl)ccc1OCC(=O)NCCOc1nc(N2CCCCC2)nc(N2CCOCC2)n1	-42%	i	2	2%	2%
COc1ccc(/C=C2/C(=O)N(c3ccccc3)N=C2C)cc1	-5%	i	-61*	.	-5%
O=C(Nc1nc2ccccc2[nH]1)C1CC(=O)N(c2ccc3c(c2)OCCO3)C1 (stereo not given)	-22%	-112%*	-7	0%	6%
CCCCCC(O)(c1ccccc1)C(CN1CCOCC1)c1ccccc1 (stereo not given)	-22%	i	-64*	0%	0%
Cc1sc2ncnc(N3CCC(C(=O)N(C)CC(=O)Nc4ccccc4Br)CC3)c2c1C	-107%	i	-37	6%	35µM*
O=C1NC(=Nc2ccccc2)S/C1=C\C=C\c1ccco1	-30%	i	-102*	1%	-24%
C=CCn1c(O)c(C2=c3ccccc3=NC2=O)c2ccccc21	-28%	i	-95*	1%	11%
CC(=O)N1CCc2cc(S(=O)(=O)CCC(=O)N3CCc4ccccc4C3)ccc21	4%	i	-5	2%	-8%
COc1cc2ccccc2cc1C(=O)Nc1ccc(C)cc1	5%	i	-16	0%	32µM*
CSc1ccc(S(=O)(=O)N(C)Cc2ccccc2)cc1	-24%	i	4	-1%	35µM*
c1ccc(-c2nnc(N3CCN(c4ccccn4)CC3)c3ccccc23)cc1	-2%	i	-30	1%	-13%
CCOc1ccc(NC(=O)CN(C)S(=O)(=O)c2ccc3c(c2)CCC(=O)N3)cc1	?	i	-4	-2%	11%
O=C1C(=O)N(CCCN2CCOCC2)C(c2ccc(Cl)cc2)/C1=C(\O)c1ccc2c(c1)OCCO2 (stereo not given)	11µM*	i	29	?	28%
Oc1cc2ccccc2cc1-c1n[nH]c(=S)o1	12%	i	-18	1%	28µM*
NC(=O)N[C@@H](CCC(=O)O)C(=O)O	.	.	8	.	.
SMILES	gsp ag	pAkt inh	RXFP1 antag	RXFP1 ag	gsp antag
Cc1ccc(OCCn2cc(C#N)c3ccccc32)cc1	14%	-106%*	-11	-1%	4%
CCC(Oc1ccc(F)cc1)C(=O)Nc1nc(-c2ccc(F)cc2)ns1 (stereo not given)	.	.	-87*	1%	.
Cc1[nH]c2ccccc2c1NC(=O)CN1CCN(c2cccc(C(F)(F)F)c2)CC1	-27%	i	8	0%	50µM*
O=C1C2CCCN2C(c2cccc(Br)c2)N1c1ccc(F)cc1 (stereo not given)	10%	i	-7	0%	-4%
Cc1cc(N2CCN(S(=O)(=O)c3ccc(Cl)cc3)CC2)c2ccccc2n1	-4%	i	-25	1%	50µM*
CC(C)(C)c1ccc(OCC(O)CN2CCN(C(=O)c3ccccc3)CC2)cc1 (stereo not given)	3%	i	-3	0%	-1%
CC(=O)c1c(C)[nH]c(C(=O)NCCc2ccccc2)c1C	-27%	-117%*	-6	-1%	-5%
COc1ccc(CNC(=O)c2cc3c(=O)n4cccc(C)c4nc3s2)cc1	.	.	-7	?	.
Cc1cc(=O)[nH]c2nnc(SCc3cccc(C(F)(F)F)c3)n12	.	.	-8	3%	.
CCC(Sc1nc2ncccc2o1)C(=O)Nc1ccc(OC)c(OC)c1 (stereo not given)	.	.	-15	1%	.
O=C1C(=O)N(CCN2CCOCC2)C(c2ccccc2)/C1=C(\O)c1ccc2c(c1)OCCO2 (stereo not given)	?	i	10	?	21%
CCn1c(SCC(=O)NC(=O)NCc2ccco2)nc2sc(C)c(C)c2c1=O	?	i	-69*	-3%	-5%
CCN(CC)S(=O)(=O)c1ccc(OC)c(NC(=O)COc2ccc3c(C)cc(=O)oc3c2)c1	8.9µM*	i	.	?	-49%
COc1ccccc1-c1cc2nc(C)c(CCC(=O)NCCc3ccc(SC)cc3)c(C)n2n1	.	.	-4	.	.
CC1=C(C(=O)O)N2C(=O)[C@@H](NC(=O)[C@H](N)C3=CCC=CC3)[C@H]2SC1	.	.	12	.	.
Cc1ccc(S(=O)(=O)NN=Cc2ccco2)cc1	-8%	i	1	.	.
O=S(=O)(Nc1c(S(=O)(=O)c2ccccc2)c2nc3ccccc3nc2n1C1CCCCC1)c1ccccc1	-10%	i	-72*	5%	-9%
Clc1ccc(COc2ccccn2)cc1Cl	3%	-123%*	-6	2%	-6%
CC1=C(C)C(=O)C(C(CCCCCC(=O)O)c2ccccc2)=C(C)C1=O (stereo not given)	.	.	-21	.	.
C=CCNC(=S)Nc1sc2c(c1C(=O)OCC)CC(C(C)C)OC2 (stereo not given)	?	i	-96*	2%	8%
NC(=O)N/N=C/c1ccc([N+](=O)[O-])o1	.	i	-13	1%	1%
Nc1ncnc2c1ncn2C1O[C@H](CO)[C@@H](O)[C@@H]1O (stereo not given in full)	.	i	.	0%	10%
CCC(Oc1ccc(F)cc1)C(=O)Nc1cc(-c2ccc(C)cc2)no1 (stereo not given)	.	.	?	-1%	.
CCC/C=N/Nc1nc2ccccc2s1	3%[15.4 µM]	i	-91*	0%	?
COc1ccc(CNC(=O)c2cc3ccccn3n2)c(OC)c1	.	.	-1	0%	.
CCOC(=O)c1nc(NCc2ccc(Cl)cc2)c2c(C)noc2n1	.	.	4	0%	.
Cc1cc(C(=O)CN2C(=O)NC(c3ccccc3)(c3ccccc3)C2=O)c(C)n1Cc1ccccc1	16%	-136%*	3	0%	-3%
CCOC(=O)c1cnc2c(OC)cccc2c1N1CCN(c2ccc(OC)cc2)CC1	14%	-128%*	-10	2%	15%
